Measured values: PMC6925144, “A prospective compound screening contest identified broader inhibitors for Sirtuin 1” (Scientific Reports, 2019)
The full ranking holds about 3,200 compounds; the median of “TSA(with NAD+) / Primary screening (TSA) / delta Tm (K)” is about -0.04, and the highest 2% start at about 0.37. What follows is part of a selection rich in the highest values, with near analogues and random picks from the rest.

Molecular target: NAD-dependent deacetylase Sirtuin 1 (human, UniProt Q96EB6)
Sequence (Q96EB6 2-747 limits assumed): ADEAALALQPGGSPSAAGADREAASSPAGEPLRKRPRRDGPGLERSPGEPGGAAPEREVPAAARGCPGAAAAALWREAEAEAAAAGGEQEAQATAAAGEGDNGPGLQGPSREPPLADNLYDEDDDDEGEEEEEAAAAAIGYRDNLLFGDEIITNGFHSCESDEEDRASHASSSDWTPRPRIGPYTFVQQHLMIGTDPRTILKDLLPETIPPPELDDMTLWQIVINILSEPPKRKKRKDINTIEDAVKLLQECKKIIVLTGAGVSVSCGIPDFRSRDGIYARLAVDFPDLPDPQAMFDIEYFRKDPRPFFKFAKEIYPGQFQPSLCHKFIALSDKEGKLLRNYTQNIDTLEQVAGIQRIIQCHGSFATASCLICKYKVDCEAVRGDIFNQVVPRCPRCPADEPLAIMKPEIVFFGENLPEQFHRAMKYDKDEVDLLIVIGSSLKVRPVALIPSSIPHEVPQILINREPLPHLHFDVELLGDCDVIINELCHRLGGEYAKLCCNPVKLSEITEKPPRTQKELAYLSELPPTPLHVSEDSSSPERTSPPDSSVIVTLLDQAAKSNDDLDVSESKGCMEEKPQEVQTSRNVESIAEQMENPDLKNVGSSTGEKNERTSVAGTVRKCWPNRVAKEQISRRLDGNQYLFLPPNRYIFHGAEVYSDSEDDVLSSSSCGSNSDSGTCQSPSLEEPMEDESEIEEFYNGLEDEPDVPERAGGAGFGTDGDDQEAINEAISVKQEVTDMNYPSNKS
Assay: primary screen, delta tm
Parameters: single well (n = 1, as 'the same TSA')
Settings: 10 µM
Procedure: A total of 3,192 compounds extracted from the proposed lists were first screened by thermal shift assay (TSA), which determined a melting temperature shift (ΔTm) of Sirtuin 1 upon the addition of a test compound at a concentration of 10 µM (n = 1) with primary hit criteria of ΔTm > 0.45 K or ΔTm < −1.5 K. Primary hits (48 compounds) were retested in the same assay at three concentrations (5, 10, 20 µM, n = 4) for hit confirmation and for dose-dependency check. Secondary hits (41 compounds) were checked their selectivity for Sirtuin 1 based on counterscreening on unrelated protein targets (bovine carbonic anhydrase (CA) and recombinant SH2 domain of hABL1 kinase (ABL1)) at three different concentrations (5, 10, 20 µM, n = 4), which yielded 38 hit compounds, hereafter referred to as TSA hits. The TSA screening above was conducted in the absence of NAD+. As noted, the structure of Sirtuin 1 is different in the presence of NAD+ and substrate. The chemical profile of TSA hits found from the different conditions could be different. […] As a result, 39 TSA hits were found.

Row | SMILES | TSA(with NAD+) / Primary screening (TSA) / delta Tm (K)
1 | O=C1/C(=C/c2ccc(Br)cc2F)Cc2c(O)cccc21 | 0.11 K
2 | O=C(CN1CCCCCC1=O)N1CCN(c2cnccn2)CC1 | -0.04 K
3 | CNc1cc(C)nc2c(-c3ccccc3)c(C(F)(F)F)nn12 | -0.12 K
4 | NC(=O)NCCCCC(=O)Nc1cccc(C(F)(F)F)c1 | 0.08 K
5 | CCSC1CCC(NC(=O)Cc2cnc3ccccc3c2)C1 (stereo not shown) | -0.11 K
6 | COc1cccc(C(C)NCc2ccc3[nH]c(=O)[nH]c3c2)c1 (stereo not shown) | -0.08 K
7 | Cc1cnc(N2CCC(Oc3ccnc(C(N)=O)c3)CC2)s1 | -0.16 K
8 | NC1=Nc2nc3ccccc3n2C(c2ccc(-c3ccc(C(=O)O)cc3)o2)N1 (stereo not shown) | 1.27 K
9 | O=C(CCc1ccccc1)NC1CCN(c2ccc([N+](=O)[O-])c3cccnc23)CC1 | -0.21 K
10 | O=C1/C(=C/c2ccccc2)Oc2cc(O)ccc21 | -0.06 K
11 | Nc1nc(-c2c(-c3ccccc3)[nH]c3ccccc23)cs1 | 0.16 K
12 | NC(=O)c1cccc(NC(=O)c2cc3c(s2)-c2ccccc2CC3)c1 | 0.88 K
13 | COc1ccc(N(C)S(=O)(=O)c2cccc(C(=O)Nc3ncc(C(N)=O)s3)c2)cc1 | -0.03 K
14 | O=C1NC(C(=O)O)=CC(c2ccccc2C(F)(F)F)N1 (stereo not shown) | -0.12 K
15 | CCc1c(C)c(C#N)c2nc3ccccc3n2c1S | 0.46 K
16 | O=C(Nc1ccc(Oc2ncccn2)cc1)c1ccc(S(=O)(=O)Nc2ccc(F)cc2)cc1 | 0.06 K
17 | O=C(Cc1c[nH]c2ccccc12)N1CCc2[nH]c3ccccc3c2C1 | 0.37 K
18 | CN(c1cccc(Cl)c1)S(=O)(=O)c1cccc(C(=O)Nc2cccc(C#N)c2)c1 | 0.45 K
19 | NC(=O)c1cc(C2CCCN(c3nccc(-n4cccn4)n3)C2)n[nH]1 (stereo not shown) | 0.05 K
20 | NC(=O)C1CN(c2nc(C3CC3)nc3sc4c(c23)CCCC4)CCO1 (stereo not shown) | -0.19 K
21 | COc1ccc(N(C)S(=O)(=O)c2cccc(C(=O)Nc3cccc(Br)c3)c2)cc1 | 0.32 K
22 | Cc1sc2nc(CSc3ccccc3)nc(N3CCC(C(N)=O)CC3)c2c1C | 0.49 K

Row | SMILES | TSA(with NAD+) / Primary screening (TSA) / delta Tm (K)
23 | Cc1sc2ncnc(N3CCC(C(=O)N4CCC(C(N)=O)CC4)CC3)c2c1C | -0.03 K
24 | NC(=O)C1CCN(c2ncnc3sc4c(c23)CCCC4)CC1 | 0.32 K
25 | CC(CNCCS(=O)(=O)C(C)(C)C)c1ccccc1 (stereo not shown) | -0.03 K
26 | CC1COCCN1c1ncnc2ccsc12 (stereo not shown) | 0.03 K
27 | O=C1NC(=O)C(=Cc2cn(-c3ccccc3)nc2-c2cc3ccccc3o2)C(=O)N1 | -0.11 K
28 | COc1ccc(-c2cc(NC(=O)CCNC(=O)c3ccc(Cl)cc3)ccc2OC(F)F)cc1 | 0.45 K
29 | Cc1sc2nc(CSc3ccccc3)nc(N3CCCC(C(N)=O)C3)c2c1C (stereo not shown) | -0.18 K
30 | NC(=O)C1CCN(c2nc(-c3cccs3)nc3sc4c(c23)CCCC4)CC1 | 2.33 K
31 | COc1ccc(N(C)S(=O)(=O)c2cccc(C(=O)Nc3ccc4ccccc4c3)c2)cc1 | 0.65 K
32 | O=C1NC(=S)NC(=O)C1=Cc1cn(-c2ccccc2)nc1-c1cc2ccccc2o1 | 0.56 K
33 | CN(c1ccccc1)S(=O)(=O)c1cccc(NC(=O)CCCc2c[nH]c3ccccc23)c1 | 0.39 K
34 | O=C(Nc1ccccc1Cc1ccccc1)c1ccc(CN2C(=O)CNC2=O)cc1 | 0.05 K
35 | CN(c1ccccc1)S(=O)(=O)c1cccc(NC(=O)CCc2c[nH]c3ccccc23)c1 | 0.32 K
36 | NC1=C(c2nc3ccccc3[nH]2)C(=O)CN1c1ccc(CC(=O)O)cc1 | -0.03 K
37 | CC1CCc2sc(C(=O)Nc3ccccc3Cc3ccccc3)cc2C1 (stereo not shown) | -0.13 K
38 | NCCCC(N)C(=O)O (stereo not shown) | -0.08 K
39 | O=C(Nc1cccc(C(F)(F)F)c1)c1cccc(NC(=O)c2cc3c(cc2[N+](=O)[O-])OCCO3)c1 | 0.38 K
40 | O=C(COC(=O)c1cc(-c2ccc(Cl)cc2)nc2ccccc12)NNC(=O)c1cccs1 | 0.16 K
41 | COc1ccc(N(C)S(=O)(=O)c2cccc(C(=O)Nc3cccc4ccccc34)c2)cc1 | -0.09 K
42 | NC(=O)C1CCCN(c2ncnc3sc4c(c23)CCCC4)C1 (stereo not shown) | -0.15 K
43 | CN(C)Cc1ccc(C(=O)Nc2cccc(C(=O)NC3CC3)c2)cc1 | 0.01 K
44 | O=C(COC(=O)c1ccc2c(c1)S(=O)(=O)c1ccccc1C2=O)Nc1ncc(Cl)cc1Cl | 0.15 K

Row | SMILES | TSA(with NAD+) / Primary screening (TSA) / delta Tm (K)
45 | COc1ccc(CC(=O)NCCNC(=O)c2ccc(C)c(F)c2)cc1 | -0.13 K
46 | O=C(CCc1nc2ccccc2c(=O)[nH]1)Nc1ccc(N2CCN(Cc3ccccc3)CC2)cc1 | 0.03 K
47 | O=C(CC12CC3CC(CC(C3)C1)C2)NN/C=C1/C(=O)N(Cc2ccccc2)C(=O)c2ccccc21 | 0.19 K
48 | Cc1cc(NN)n2nc(C(F)(F)F)c(-c3ccc(Cl)cc3)c2n1 | 0.37 K
49 | COc1ccc(N2C(=O)/C(=C/NNC(=O)C34CC5CC(CC(C5)C3)C4)c3ccccc3C2=O)cc1 | 0.18 K
50 | COc1ccc(CNCc2c[nH]nc2-c2ccc(C)cc2)cc1OC | -0.13 K
51 | O=C(C1=C(O)C(=O)N(CCCN2CCOCC2)C1c1cccc([N+](=O)[O-])c1)c1ccc(F)cc1 (stereo not shown) | 0.06 K
52 | COc1ccc(N(C)S(=O)(=O)c2cccc(C(=O)Nc3ccc(-n4cnnn4)cc3)c2)cc1 | 0.76 K
53 | NC(=O)COC(=O)c1ccc(OCC(=O)Nc2cccc(C(F)(F)F)c2)cc1 | 0.23 K
54 | O=S(=O)(c1ccc(C(F)(F)F)cc1)N1CCNCC1 | 0.03 K
55 | COC(=O)/C=C1/NC(=O)CS1 | -0.13 K
56 | Cc1ccc(-c2nn(-c3ccccc3)cc2C=C2C(=O)NC(=O)NC2=O)o1 | -0.59 K
57 | CC(OC(=O)c1cccc(S(=O)(=O)NCc2ccccc2)c1)C(=O)NC12CC3CC(CC(C3)C1)C2 (stereo not shown) | 0.16 K
58 | Cc1sc2nc(-c3cccs3)nc(N3CCC(C(N)=O)CC3)c2c1C | 0.53 K
59 | O=C(O)CCCc1ccc2c(c1)-c1ccccc1C2 | 0.06 K
60 | CC(C)c1ccc(C(NC(=O)c2cccc(C(N)=O)c2)c2cccs2)cc1 (stereo not shown) | -0.05 K
61 | Cc1ccc(NC(=O)c2cccc(S(=O)(=O)N(C)c3ccc(C)cc3)c2)cc1 | 0.29 K
62 | Cc1ccc(S(=O)(=O)N2CCCCC2)cc1NC(=O)COC(=O)c1ccccc1SCC(=O)N1CCCC1 | -0.01 K
63 | CC(O)CCCN (stereo not shown) | -0.11 K
64 | NS(=O)(=O)c1ccc(C(=O)Nc2ccc3c(c2)-c2ccccc2C3)cc1 | 0.68 K
65 | COc1ccc(-c2csc3nc(C)nc(N4CCN(C5CCS(=O)(=O)C5)CC4)c23)cc1OC (stereo not shown) | -0.09 K
66 | COc1ccc(/C=C2/Oc3cc(O)ccc3C2=O)c(OC)c1 | 0.12 K

Row | SMILES | TSA(with NAD+) / Primary screening (TSA) / delta Tm (K)
67 | Cc1n[nH]c(=O)c(C(=O)NNC(=O)CC23CC4CC(CC(C4)C2)C3)c1C | 0.19 K
68 | c1ccc(-c2[nH]c3ccccc3c2-c2ccccc2)cc1 | 0.39 K
69 | COc1ccc(NC(=O)c2ccc(NC(=O)c3cnoc3C)cc2)cc1OCc1cccnc1 | 0.05 K
70 | CCCCn1ccnc1C(=O)c1cccc(S(=O)(=O)N(C)c2ccccc2)c1 | -0.08 K
71 | CCOC(=O)C1=C(COC(=O)c2sc(-c3ccco3)nc2-c2ccccc2)NC(=O)NC1 | 0.06 K
72 | Cc1nn(-c2ccc(F)cc2)c(C)c1CNCc1ccccc1 | -0.23 K
73 | NC(=O)CC1CCN(C(=O)CCc2c[nH]c3ccccc23)CC1 | -0.03 K
74 | O=C1COc2cc(C(=O)Nc3ccc4c(c3)-c3ccccc3C4)ccc2N1 | 0.11 K
75 | COc1ccc(N(C)S(=O)(=O)c2cccc(C(=O)Nc3ccc4c(C)cc(=O)oc4c3)c2)cc1 | -0.09 K
76 | CN(c1ccccc1)S(=O)(=O)c1cccc(NC(=O)c2cccc(C#N)c2)c1 | 0.08 K
77 | CCn1nnc2cc(C(=O)N3CCN(C(c4ccc(F)cc4)c4ccc(F)cc4)CC3)ccc21 | -0.22 K
78 | COc1ccc(N(C)S(=O)(=O)c2cccc(C(=O)Nc3ccc(OC)c(OC)c3)c2)cc1 | -0.04 K
79 | Cc1ccc(NC(=O)COC(=O)c2ccc(-n3nnc4ccccc43)c([N+](=O)[O-])c2)cc1C | 0.35 K
80 | O=C(CC12CC3CC(CC(C3)C1)C2)NCC(=O)Nc1ccc(Sc2nc3ccccc3[nH]2)cc1 | 0.23 K
81 | COc1ccc(N(C)S(=O)(=O)c2cccc(C(=O)Nc3ccc(C)cc3)c2)cc1 | 0.11 K
82 | Cc1cc(C=C2C(=O)NC(=S)NC2=O)c(C)n1-c1cccc(C(F)(F)F)c1 | -0.73 K
83 | CC1(C)NC(=O)N(CC(=O)Nc2sc3c(c2-c2nc4ccccc4[nH]2)CCCC3)C1=O | 0.37 K
84 | NC(=O)C1CCN(c2nc(CSc3ccccc3)nc3sc4c(c23)CCCC4)CC1 | 2.22 K
85 | Cc1ccc2nc(-c3ccccc3)c(N)n2c1 | 0.38 K
